# In the supplement of paper PMC12819154, “High-throughput peptide-centric local stability assay extends protein–ligand identification to membrane proteins, tissues and bacteria” (Nature Structural & Molecular Biology, 2025):
# Compound: CN[C@@H]1C[C@H]2O[C@@](C)([C@@H]1OC)n1c3ccccc3c3c4c(c5c6ccccc6n2c5c31)C(=O)NC4 [staurosporine]
# Test: log2 fold change of tryptic peptide abundance, ligand vs vehicle (limited proteolysis) (log2 ratio); higher = more trypsin-susceptible (destabilized)
# Conditions: ligand concentration: 20 uM; sample: K562 cleared lysate; digestion: 4 min, 22 C (HT-PELSA RT4min, Orbitrap Astral)
# Sequence of UniProt O43615 (O43615 whole entry): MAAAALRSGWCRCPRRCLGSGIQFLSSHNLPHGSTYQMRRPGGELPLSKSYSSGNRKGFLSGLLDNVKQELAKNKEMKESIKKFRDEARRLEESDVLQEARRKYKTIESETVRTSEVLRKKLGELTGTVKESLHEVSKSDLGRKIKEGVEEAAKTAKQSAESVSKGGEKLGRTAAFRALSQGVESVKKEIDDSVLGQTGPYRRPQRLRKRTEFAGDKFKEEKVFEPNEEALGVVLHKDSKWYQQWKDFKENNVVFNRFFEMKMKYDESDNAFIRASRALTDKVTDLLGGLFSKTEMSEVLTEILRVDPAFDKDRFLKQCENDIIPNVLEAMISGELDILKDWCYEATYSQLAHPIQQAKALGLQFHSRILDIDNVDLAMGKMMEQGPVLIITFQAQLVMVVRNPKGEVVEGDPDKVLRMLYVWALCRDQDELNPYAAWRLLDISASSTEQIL
# Sequence of UniProt Q93074 (Q93074 whole entry): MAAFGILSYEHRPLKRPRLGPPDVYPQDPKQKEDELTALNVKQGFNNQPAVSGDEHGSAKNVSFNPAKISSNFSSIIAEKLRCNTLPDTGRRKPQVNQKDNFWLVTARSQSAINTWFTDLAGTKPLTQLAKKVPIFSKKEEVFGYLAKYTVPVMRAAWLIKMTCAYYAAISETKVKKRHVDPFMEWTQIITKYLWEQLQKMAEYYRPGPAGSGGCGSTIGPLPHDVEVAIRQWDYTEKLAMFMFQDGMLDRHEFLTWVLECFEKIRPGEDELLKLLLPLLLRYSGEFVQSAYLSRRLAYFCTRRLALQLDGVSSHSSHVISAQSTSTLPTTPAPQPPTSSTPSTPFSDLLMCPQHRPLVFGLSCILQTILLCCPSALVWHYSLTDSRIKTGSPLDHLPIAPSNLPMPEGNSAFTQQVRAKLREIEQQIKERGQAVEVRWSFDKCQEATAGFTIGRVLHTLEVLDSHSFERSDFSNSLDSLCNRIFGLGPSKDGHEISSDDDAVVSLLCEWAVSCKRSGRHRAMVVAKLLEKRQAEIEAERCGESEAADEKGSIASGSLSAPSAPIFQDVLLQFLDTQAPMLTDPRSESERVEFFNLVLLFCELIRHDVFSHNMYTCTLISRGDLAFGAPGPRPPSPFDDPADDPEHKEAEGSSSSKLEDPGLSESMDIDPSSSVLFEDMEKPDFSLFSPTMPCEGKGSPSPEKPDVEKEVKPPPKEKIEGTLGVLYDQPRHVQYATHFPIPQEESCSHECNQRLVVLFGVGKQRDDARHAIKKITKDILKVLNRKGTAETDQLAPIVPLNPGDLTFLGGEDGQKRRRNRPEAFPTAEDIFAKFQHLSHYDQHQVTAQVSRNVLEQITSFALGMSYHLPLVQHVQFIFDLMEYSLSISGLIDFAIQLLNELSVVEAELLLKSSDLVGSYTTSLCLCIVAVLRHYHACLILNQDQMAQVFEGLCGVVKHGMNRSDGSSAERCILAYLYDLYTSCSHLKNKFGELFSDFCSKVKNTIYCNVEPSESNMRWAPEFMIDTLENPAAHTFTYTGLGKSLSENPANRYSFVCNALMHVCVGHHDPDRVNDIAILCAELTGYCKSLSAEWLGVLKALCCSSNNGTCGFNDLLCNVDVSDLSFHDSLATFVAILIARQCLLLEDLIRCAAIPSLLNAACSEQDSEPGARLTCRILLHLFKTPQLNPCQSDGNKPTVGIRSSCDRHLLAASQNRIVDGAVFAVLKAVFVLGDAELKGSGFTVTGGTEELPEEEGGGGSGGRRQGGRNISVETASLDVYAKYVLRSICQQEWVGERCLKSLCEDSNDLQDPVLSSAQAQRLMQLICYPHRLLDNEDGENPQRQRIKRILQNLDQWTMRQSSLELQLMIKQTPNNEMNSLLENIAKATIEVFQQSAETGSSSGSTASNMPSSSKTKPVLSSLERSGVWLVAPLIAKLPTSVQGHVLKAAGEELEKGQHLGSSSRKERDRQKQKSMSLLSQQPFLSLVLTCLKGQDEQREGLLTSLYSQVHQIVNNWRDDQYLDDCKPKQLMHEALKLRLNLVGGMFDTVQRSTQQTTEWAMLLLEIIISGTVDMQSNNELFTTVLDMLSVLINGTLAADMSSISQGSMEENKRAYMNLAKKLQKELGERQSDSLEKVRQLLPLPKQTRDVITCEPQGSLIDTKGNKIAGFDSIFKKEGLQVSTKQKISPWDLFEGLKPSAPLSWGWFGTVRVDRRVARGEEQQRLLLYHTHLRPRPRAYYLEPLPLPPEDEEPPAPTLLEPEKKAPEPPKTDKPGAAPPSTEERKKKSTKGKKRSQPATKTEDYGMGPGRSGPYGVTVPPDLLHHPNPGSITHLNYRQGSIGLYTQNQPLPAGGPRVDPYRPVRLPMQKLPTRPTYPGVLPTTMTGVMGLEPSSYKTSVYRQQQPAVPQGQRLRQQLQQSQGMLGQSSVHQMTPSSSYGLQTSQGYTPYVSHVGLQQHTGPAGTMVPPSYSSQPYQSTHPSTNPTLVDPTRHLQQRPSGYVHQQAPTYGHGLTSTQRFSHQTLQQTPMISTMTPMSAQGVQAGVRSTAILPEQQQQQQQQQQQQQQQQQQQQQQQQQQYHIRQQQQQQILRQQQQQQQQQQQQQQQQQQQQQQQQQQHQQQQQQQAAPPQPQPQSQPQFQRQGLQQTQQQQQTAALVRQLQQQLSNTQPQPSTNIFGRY
# Sequence of UniProt O75153 (O75153 whole entry): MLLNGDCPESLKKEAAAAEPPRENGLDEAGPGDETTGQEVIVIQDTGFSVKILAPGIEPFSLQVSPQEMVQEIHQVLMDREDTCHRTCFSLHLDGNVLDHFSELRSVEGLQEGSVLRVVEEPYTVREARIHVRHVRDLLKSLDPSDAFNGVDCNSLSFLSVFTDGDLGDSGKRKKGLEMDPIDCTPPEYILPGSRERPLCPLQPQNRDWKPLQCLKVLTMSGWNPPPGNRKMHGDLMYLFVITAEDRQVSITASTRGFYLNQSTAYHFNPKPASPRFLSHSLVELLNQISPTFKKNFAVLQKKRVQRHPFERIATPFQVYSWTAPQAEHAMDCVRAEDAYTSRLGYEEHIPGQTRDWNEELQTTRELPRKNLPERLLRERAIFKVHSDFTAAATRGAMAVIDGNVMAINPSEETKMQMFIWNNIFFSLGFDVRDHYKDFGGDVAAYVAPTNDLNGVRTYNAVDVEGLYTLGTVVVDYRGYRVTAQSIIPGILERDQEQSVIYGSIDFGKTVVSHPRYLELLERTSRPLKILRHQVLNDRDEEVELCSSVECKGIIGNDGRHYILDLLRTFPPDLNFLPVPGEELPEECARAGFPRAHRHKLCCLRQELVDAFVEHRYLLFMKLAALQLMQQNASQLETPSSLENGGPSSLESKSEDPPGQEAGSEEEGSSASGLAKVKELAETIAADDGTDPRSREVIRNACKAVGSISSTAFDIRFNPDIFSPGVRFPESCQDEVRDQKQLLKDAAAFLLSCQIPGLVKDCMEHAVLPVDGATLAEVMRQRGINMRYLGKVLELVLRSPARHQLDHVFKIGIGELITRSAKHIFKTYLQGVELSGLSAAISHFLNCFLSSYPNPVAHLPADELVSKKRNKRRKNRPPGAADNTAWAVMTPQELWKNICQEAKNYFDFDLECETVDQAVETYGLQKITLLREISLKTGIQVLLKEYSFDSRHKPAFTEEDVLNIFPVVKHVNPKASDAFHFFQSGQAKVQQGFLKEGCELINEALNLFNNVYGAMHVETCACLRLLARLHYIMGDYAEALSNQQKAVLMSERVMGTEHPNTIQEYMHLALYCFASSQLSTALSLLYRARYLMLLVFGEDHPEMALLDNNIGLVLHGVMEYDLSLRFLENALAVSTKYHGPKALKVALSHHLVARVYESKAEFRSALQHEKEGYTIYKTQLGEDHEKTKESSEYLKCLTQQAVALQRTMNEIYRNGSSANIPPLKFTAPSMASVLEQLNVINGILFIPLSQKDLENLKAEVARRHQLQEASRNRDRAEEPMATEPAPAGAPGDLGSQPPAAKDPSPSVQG
# Sequence of UniProt P49674 (P49674 whole entry, looked up): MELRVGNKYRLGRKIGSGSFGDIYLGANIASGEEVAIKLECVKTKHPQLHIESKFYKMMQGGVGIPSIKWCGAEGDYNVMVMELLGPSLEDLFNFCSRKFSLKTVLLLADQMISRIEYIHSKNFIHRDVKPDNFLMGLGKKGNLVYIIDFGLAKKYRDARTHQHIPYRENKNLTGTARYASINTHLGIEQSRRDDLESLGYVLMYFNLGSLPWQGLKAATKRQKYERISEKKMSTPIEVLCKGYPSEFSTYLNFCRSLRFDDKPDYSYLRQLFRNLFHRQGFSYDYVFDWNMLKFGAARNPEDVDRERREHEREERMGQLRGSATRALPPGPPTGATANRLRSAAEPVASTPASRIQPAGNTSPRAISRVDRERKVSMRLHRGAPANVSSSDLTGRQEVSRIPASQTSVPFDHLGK
# Sequence of UniProt Q2VIR3 (Q2VIR3 whole entry): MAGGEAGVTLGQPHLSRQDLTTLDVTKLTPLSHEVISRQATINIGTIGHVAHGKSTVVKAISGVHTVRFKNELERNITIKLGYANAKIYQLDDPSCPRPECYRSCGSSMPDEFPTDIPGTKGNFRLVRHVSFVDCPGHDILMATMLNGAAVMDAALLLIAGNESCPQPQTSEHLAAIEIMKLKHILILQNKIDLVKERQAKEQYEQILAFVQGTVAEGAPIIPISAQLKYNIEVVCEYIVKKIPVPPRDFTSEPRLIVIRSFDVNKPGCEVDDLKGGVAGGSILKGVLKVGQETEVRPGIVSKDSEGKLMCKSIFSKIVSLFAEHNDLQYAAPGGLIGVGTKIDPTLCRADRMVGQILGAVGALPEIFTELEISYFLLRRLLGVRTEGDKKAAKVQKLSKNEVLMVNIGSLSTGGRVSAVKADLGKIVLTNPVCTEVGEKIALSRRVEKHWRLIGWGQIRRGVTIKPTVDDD
# Sequence of UniProt P48739 (P48739 whole entry): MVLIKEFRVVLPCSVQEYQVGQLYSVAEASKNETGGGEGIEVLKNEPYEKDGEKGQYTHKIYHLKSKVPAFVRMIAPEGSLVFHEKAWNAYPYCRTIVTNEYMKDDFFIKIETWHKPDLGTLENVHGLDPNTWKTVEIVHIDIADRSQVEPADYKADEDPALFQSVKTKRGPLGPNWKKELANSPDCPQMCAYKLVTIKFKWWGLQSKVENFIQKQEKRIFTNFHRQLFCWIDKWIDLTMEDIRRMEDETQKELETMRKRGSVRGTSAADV
row,Target,log2 fold change
1,"OSBPL9 (peptide sequence: VVLPTFILER, peptide start residue: 391) (UniProt Q96SU4)",0.326
2,"UniProt Q9UBS0 (peptide sequence: HPFIVELAYAFQTGGK, peptide start residue: 128)",-0.89
3,"ULK1 (peptide sequence: LFLQQIAGAMR, peptide start residue: 117) (UniProt O75385)",-1.62
4,"USP28 (peptide sequence: FVDPSAALDLLK, peptide start residue: 232) (UniProt Q96RU2)",0.578
5,"MAP3K4 (peptide sequence: DFLSHCLESDPK, peptide start residue: 1576) (UniProt Q9Y6R4)",-1.49
6,"AP2B1 (peptide sequence: VIAAMTVGK, peptide start residue: 37) (UniProt P63010)",0.277
7,"CCNB2 (peptide sequence: VAAAASCLSQK, peptide start residue: 308) (UniProt O95067)",-1.57
8,"LATS1 (peptide sequence: QQSASYIPK, peptide start residue: 1021) (UniProt O95835)",-2.87
9,"UniProt O00506 (peptide sequence: LADFGVAGQLTDTQIKR, peptide start residue: 160)",-1.08
10,"XRCC6 (peptide sequence: LGSLVDEFK, peptide start residue: 518) (UniProt P12956)",-0.499
11,"UniProt P27448 (peptide sequence: NSIASCADEQPHIGNYR, peptide start residue: 41)",-2.82
12,"UniProt O75153 (peptide sequence: VVEEPYTVR, peptide start residue: 118)",0.461
13,"UniProt P25098 (peptide sequence: DLKPANILLDEHGHVR, peptide start residue: 317)",-0.579
14,"EPHB3 (peptide sequence: VSDFGLSR, peptide start residue: 537) (UniProt P54753)",0.918
15,"UTP11 (peptide sequence: SELHLLDFQGK, peptide start residue: 121) (UniProt Q9Y3A2)",-1.12
16,"TRMT1 (peptide sequence: RNVQLNDVAHLVQPSQADAR, peptide start residue: 195) (UniProt Q9NXH9)",0.782
17,"ULK3 (peptide sequence: VIELPLRPLLSR, peptide start residue: 230) (UniProt Q6PHR2)",-1.32
18,"PRDX6 (peptide sequence: NFDEILR, peptide start residue: 156) (UniProt P30041)",0.443
19,"TIMM44 (peptide sequence: ALSQGVESVKK, peptide start residue: 178) (UniProt O43615)",0.555
20,"GALE (peptide sequence: MCEDLWR, peptide start residue: 329) (UniProt Q14376)",0.379
21,"MELK (peptide sequence: DLKPENLLFDEYHK, peptide start residue: 132) (UniProt Q14680)",-1.98
22,"PRKAR1A (peptide sequence: ILMGSTLR, peptide start residue: 234) (UniProt P10644)",0.333
23,"MED12 (peptide sequence: NVSFNPAK, peptide start residue: 61) (UniProt Q93074)",0.555
24,"LIMK2 (peptide sequence: TLDFGLNVK, peptide start residue: 553) (UniProt P53671)",-1.38
25,"PITPNB (peptide sequence: GTSAADV, peptide start residue: 265) (UniProt P48739)",0.354
26,"UniProt P49674 (peptide sequence: FDDKPDYSYLR, peptide start residue: 260)",-0.398
27,"UniProt Q2VIR3 (peptide sequence: FKNELER, peptide start residue: 69)",0.555
